For part of these data: Measured potencies and affinities stand elsewhere. Activity calls are given as the source filed them. Unless noted, no rule for the calls is given here.
Tests used:
[1] = antimalarial activity against Dd2 strain (AID 2302;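 active = growth inhibition above 50% at the single 2 µM test dose, taken to imply half-maximal potency below 2 µM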;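 also: 0% = DMSO untreated growth and 100% = chloroquine plus artemisinin killed control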); details: P. falciparum Dd2 in RBCs, LDH growth readout, 72 h; at 2 µM; stronger effect = higher value
[2] = HepG2 cytotoxicity, primary screen, cytotoxicity control for P. falciparum antimalarial project, cell-based, ATP luminescence (AID 2303;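 active = inhibition above 50%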;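 also: 0% = DMSO wells and 100% = digitonin-killed cells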); details: HepG2 viability, 24-48 h, at 10 µM, stronger effect = higher value
[3] = molecular target: L-lactate dehydrogenase (Plasmodium falciparum (isolate CDC / Honduras)) (UniProt Q27743); experiment: PfLDH activity inhibition – cell lysate, 3D7 strain, counter-screen for P. falciparum growth inhibition project (AID 2304);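 also: 0% = vehicle and 100% = reference inhibitor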; details: P. falciparum 3D7 crude extract, LDH APAD/NBT absorbance; at 2 µM; stronger effect = higher value
[4] = inhibition of 3D7 malaria parasite growth – strain 3D7 (AID 2306);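 also: 0% = DMSO wells and 100% = chloroquine plus artemisinin control wells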; details: P. falciparum 3D7 erythrocytic growth, LDH absorbance, 72 h; at 2 µM; stronger effect = higher value
[5] = molecular target: Calcium-dependent protein kinase 1 (Plasmodium falciparum (isolate 3D7)) (UniProt P62344); experiment: PfCDPK1 kinase inhibitors, biochemical, TCAMS library (AID 1159585; cut-off not given, nearly all actives have IC50 up to about 0.98 µM;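 also: inhibitors leave more ATP so luminescence rises with inhibition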); details: recombinant PfCDPK1, Kinase-Glo ATP depletion luminescence
[6] = molecular target: Plasmodium falciparum protein kinase 6 (PK6, PF3D7_1337100) (UniProt Q8IDW1); experiment: PfPK6 kinase inhibitors, biochemical, TCAMS library (AID 1159586); details: recombinant PfPK6, Kinase-Glo ATP depletion luminescence
[7] = molecular target: Protein kinase 7 (PK7), Plasmodium falciparum 3D7 (PF3D7_0213400) (UniProt Q7YTF7); experiment: inhibition of Plasmodium PK7 catalytic activity – biochemical, TCAMS antimalarial set, Kinase-Glo luminescence (AID 1159587); details: recombinant PfPK7, Kinase-Glo ATP depletion luminescence
[8] = molecular target: Calcium-dependent protein kinase 4 (Plasmodium falciparum (isolate 3D7)) (UniProt Q8IBS5); experiment: PfCDPK4 kinase inhibitors, biochemical, TCAMS library (AID 1159588; cut-off not given, nearly all actives have IC50 up to about 0.91 µM); details: recombinant PfCDPK4, Kinase-Glo ATP depletion luminescence
Chain of Calcium-dependent protein kinase 4 (Plasmodium falciparum (isolate 3D7)) (Q8IBS5 whole entry, looked up): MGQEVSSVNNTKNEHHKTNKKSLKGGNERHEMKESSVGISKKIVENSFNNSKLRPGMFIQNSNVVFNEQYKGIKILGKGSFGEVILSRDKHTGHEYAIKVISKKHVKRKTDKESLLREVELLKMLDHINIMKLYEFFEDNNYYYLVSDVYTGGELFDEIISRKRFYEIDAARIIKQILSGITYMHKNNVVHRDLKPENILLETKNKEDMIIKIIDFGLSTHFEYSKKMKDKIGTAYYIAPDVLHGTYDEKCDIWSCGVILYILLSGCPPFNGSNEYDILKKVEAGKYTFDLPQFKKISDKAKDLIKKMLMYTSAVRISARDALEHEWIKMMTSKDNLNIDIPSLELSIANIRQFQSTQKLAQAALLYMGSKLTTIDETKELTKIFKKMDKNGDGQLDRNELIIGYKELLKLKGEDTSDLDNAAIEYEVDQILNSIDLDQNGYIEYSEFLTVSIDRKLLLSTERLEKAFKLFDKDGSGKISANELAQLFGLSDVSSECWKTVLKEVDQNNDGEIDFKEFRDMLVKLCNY

Chain of Protein kinase 7 (PK7), Plasmodium falciparum 3D7 (PF3D7_0213400) (Q7YTF7 1-343): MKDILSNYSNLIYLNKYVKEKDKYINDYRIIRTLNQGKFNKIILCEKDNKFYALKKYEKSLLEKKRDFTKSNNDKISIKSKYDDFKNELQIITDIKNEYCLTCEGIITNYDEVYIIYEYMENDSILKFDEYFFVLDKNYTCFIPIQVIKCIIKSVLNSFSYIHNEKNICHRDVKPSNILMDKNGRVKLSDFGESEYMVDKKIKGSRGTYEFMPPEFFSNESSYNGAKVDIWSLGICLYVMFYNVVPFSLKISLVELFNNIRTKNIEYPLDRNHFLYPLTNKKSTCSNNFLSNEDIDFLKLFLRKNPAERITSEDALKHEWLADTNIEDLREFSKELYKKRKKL
Chain of Calcium-dependent protein kinase 1 (Plasmodium falciparum (isolate 3D7)) (P62344 whole entry, looked up): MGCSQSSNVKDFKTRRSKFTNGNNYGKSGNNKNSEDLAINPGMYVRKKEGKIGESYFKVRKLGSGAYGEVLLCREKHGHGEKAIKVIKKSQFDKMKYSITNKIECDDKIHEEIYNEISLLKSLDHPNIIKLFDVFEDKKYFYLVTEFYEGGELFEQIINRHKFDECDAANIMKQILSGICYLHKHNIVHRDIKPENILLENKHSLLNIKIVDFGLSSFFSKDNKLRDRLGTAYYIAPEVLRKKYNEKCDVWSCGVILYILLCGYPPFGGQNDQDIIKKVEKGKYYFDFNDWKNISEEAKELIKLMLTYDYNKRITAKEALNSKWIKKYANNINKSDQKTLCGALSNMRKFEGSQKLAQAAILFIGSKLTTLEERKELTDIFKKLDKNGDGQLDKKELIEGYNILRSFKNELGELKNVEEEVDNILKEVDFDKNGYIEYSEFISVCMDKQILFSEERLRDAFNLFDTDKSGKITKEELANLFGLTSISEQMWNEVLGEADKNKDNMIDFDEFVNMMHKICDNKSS
Chain of Plasmodium falciparum protein kinase 6 (PK6, PF3D7_1337100) (Q8IDW1 1-305): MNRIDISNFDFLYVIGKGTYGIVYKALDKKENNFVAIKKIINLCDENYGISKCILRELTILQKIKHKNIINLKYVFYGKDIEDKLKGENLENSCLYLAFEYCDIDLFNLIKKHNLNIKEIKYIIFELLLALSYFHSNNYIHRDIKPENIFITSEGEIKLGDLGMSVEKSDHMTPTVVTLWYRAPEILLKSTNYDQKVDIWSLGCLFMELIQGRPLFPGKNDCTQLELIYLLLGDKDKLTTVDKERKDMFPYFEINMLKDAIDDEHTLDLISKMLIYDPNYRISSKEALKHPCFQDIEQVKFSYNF
Chain of L-lactate dehydrogenase (Plasmodium falciparum (isolate CDC / Honduras)) (Q27743 whole entry, looked up): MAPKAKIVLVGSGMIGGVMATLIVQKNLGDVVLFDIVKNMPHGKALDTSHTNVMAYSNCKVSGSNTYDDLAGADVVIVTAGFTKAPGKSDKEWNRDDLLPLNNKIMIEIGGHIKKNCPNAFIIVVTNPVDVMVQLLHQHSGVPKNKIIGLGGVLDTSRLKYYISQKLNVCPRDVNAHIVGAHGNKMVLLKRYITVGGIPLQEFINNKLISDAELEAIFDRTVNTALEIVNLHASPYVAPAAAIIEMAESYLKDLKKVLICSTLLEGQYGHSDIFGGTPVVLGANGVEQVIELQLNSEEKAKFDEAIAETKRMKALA

CN(CCN(C)CC(O)c1ccc(Cl)c(Cl)c1)CC(O)c1ccc(Cl)c(Cl)c1 (configuration not stated)
inactive: inhibition [2] 22% | inhibition [3] -2% | outcome [5] | outcome [6] | outcome [7] | outcome [8]
active: growth inhibition [1] 73% | growth inhibition [4] 91%

CCCOc1ccc2ccccc2c1CNCCCCCCNCc1c(OCCC)ccc2ccccc12
active: growth inhibition [1] 90% | inhibition [2] 100% | growth inhibition [4] 94%
inactive: inhibition [3] 0% | outcome [5] | outcome [6] | outcome [7] | outcome [8]

CCCCNc1cc(C)nc(NCc2ccccc2)n1
inactive: growth inhibition [1] 37% | inhibition [2] 23% | inhibition [3] 3% | outcome [5] | outcome [6] | outcome [7] | outcome [8]
active: growth inhibition [4] 97%

Cc1noc(C)c1-c1ccc2c(Nc3ccc(C#N)cc3)c(C(N)=O)cnc2c1
inactive: inhibition [2] 6% | inhibition [3] 7% | outcome [5] | outcome [6] | outcome [7] | outcome [8]
active: growth inhibition [1] 73% | growth inhibition [4] 97%

COc1ccc2nccc([C@@H](O)CN3CCC(NCC4COc5ccccc5O4)CC3)c2c1 (some centres not stated)
active: growth inhibition [1] 94% | growth inhibition [4] 98%
inactive: inhibition [2] 17% | inhibition [3] 4% | outcome [5] | outcome [6] | outcome [7] | outcome [8]

Cc1cccc(C)c1OC(=O)CSc1nnc(-c2ccccc2O)o1
inactive: growth inhibition [1] -2% | inhibition [2] 11% | inhibition [3] 0% | outcome [5] | outcome [6] | outcome [7] | outcome [8]
active: growth inhibition [4] 97%

O=[N+]([O-])c1cccc(-c2nc(-c3ccc(Br)cc3)[nH]c2-c2ccc(Br)cc2)c1
active: growth inhibition [4] 99%
inactive: growth inhibition [1] 44% | inhibition [2] 6% | inhibition [3] 2% | outcome [5] | outcome [6] | outcome [7] | outcome [8]

CC(C)(O)CC(C)(C)c1cc(Cl)ccc1O
active: growth inhibition [4] 96%
inactive: growth inhibition [1] 1% | inhibition [2] 5% | inhibition [3] 7% | outcome [5] | outcome [6] | outcome [7] | outcome [8]

Cc1[nH]c(C)c(-c2ccc(C#Cc3ccc(F)cc3F)cc2)c(=O)c1Br
inactive: inhibition [2] 11% | inhibition [3] -1% | outcome [5] | outcome [6] | outcome [7] | outcome [8]
active: growth inhibition [1] 98% | growth inhibition [4] 97%

O=C(NCCCCN1CCC(c2ccc3c(c2OCCN2CCCC2)CCCC3)CC1)c1ccc(-c2ccc(C(F)(F)F)cc2)cc1
active: growth inhibition [1] 81% | growth inhibition [4] 100%
inactive: inhibition [2] 25% | inhibition [3] -6% | outcome [5] | outcome [6] | outcome [7] | outcome [8]

COc1cc(Nc2ccnc3cc(-c4ccccn4)ccc23)cc(OC)c1OC
active: growth inhibition [4] 91%
inactive: growth inhibition [1] 0% | inhibition [2] -9% | inhibition [3] -1% | outcome [5] | outcome [6] | outcome [7] | outcome [8]

O=C(CNC(=O)c1ccc(O)cc1)Nc1ccc(-c2cccc(-c3nc4ccc(C(F)(F)F)cc4[nH]3)c2)cc1
inactive: growth inhibition [1] 47% | inhibition [2] 26% | inhibition [3] 3% | outcome [5] | outcome [6] | outcome [7] | outcome [8]
active: growth inhibition [4] 92%

OCCCCCCNc1nc(NCc2ccccc2-c2ccc(C(F)(F)F)cc2)nc(N2CCNCC2)n1
inactive: growth inhibition [1] 16% | inhibition [2] 13% | inhibition [3] 2% | outcome [5] | outcome [6] | outcome [7] | outcome [8]
active: growth inhibition [4] 89%

Cc1occc1C(=O)Nc1nc(-c2ccccn2)nc2ccsc12
active: growth inhibition [1] 98% | inhibition [2] 68% | growth inhibition [4] 98%
inactive: inhibition [3] 5% | outcome [5] | outcome [6] | outcome [7] | outcome [8]

O=C(Nc1ccc(Cl)cc1)Nc1ccc(-c2ccc(-c3nc4ccccc4[nH]3)cc2)cc1
active: growth inhibition [1] 99% | growth inhibition [4] 101%
inactive: inhibition [2] 47% | inhibition [3] 0% | outcome [5] | outcome [6] | outcome [7] | outcome [8]

Cc1cccn2c(=O)c3cc(C(=O)NCCc4ccccc4)c(=N)n(CCCOC(C)C)c3nc12
inactive: growth inhibition [1] 40% | inhibition [2] 19% | inhibition [3] -3% | outcome [5] | outcome [6] | outcome [7] | outcome [8]
active: growth inhibition [4] 101%

O=C(Nc1ccc(C(F)(F)F)cc1)c1cccc(S(=O)(=O)NC2CCN(CC3CCCCC3)C2)c1 (configuration not stated)
inactive: growth inhibition [1] 10% | inhibition [2] 32% | inhibition [3] -2% | outcome [5] | outcome [6] | outcome [7] | outcome [8]
active: growth inhibition [4] 98%

COc1cc2nc(N3CCC(CNC(=O)c4ccc(-c5ccc(C(=O)N(C)C)cc5OCCN(C)C)cc4)CC3)nc(N)c2cc1OC
active: growth inhibition [4] 95%
inactive: growth inhibition [1] -1% | inhibition [2] -1% | inhibition [3] -6% | outcome [5] | outcome [6] | outcome [7] | outcome [8]

COc1ccc(-c2csc(C(=O)NC3CCC(N4CCC(c5ccccc5C)CC4)CC3)c2)cc1 (configuration not stated)
inactive: inhibition [3] -1% | outcome [5] | outcome [6] | outcome [7] | outcome [8]
active: growth inhibition [1] 99% | inhibition [2] 64% | growth inhibition [4] 101%

COc1ccc2ncc(F)c([C@H](O)CN3CCC(NCc4ccc5c(c4)NC(=O)CO5)CC3)c2c1
active: growth inhibition [1] 101% | growth inhibition [4] 102%
inactive: inhibition [2] 16% | inhibition [3] -1% | outcome [5] | outcome [6] | outcome [7] | outcome [8]

Cc1cccc2[nH]c(-c3ccc(-c4ccc(CNC(C)C)cc4)cc3)nc12
inactive: inhibition [2] 12% | inhibition [3] 0% | outcome [5] | outcome [6] | outcome [7] | outcome [8]
active: growth inhibition [1] 62% | growth inhibition [4] 99%

CC(=O)Nc1nc(C(=O)Nc2ccc(-c3ccc(-c4nc5ccccc5[nH]4)cc3)cc2)cs1
active: growth inhibition [1] 53% | growth inhibition [4] 100%
inactive: inhibition [2] 38% | inhibition [3] -5% | outcome [5] | outcome [6] | outcome [7] | outcome [8]

Cc1cc(C2CCN(CCCCNC(=O)c3ccc(NC(=O)c4ccc(Cl)cc4)cc3)CC2)c(C)cc1OC(C)C
inactive: inhibition [2] 22% | inhibition [3] 7% | outcome [5] | outcome [6] | outcome [7] | outcome [8]
active: growth inhibition [1] 92% | growth inhibition [4] 100%

Cc1cc(N2CCN(C(=O)OC(C)(C)C)CC2)ccc1N
active: growth inhibition [4] 92%
inactive: growth inhibition [1] 38% | inhibition [2] 11% | inhibition [3] -2% | outcome [5] | outcome [6] | outcome [7] | outcome [8]

CN(CCCNc1ccc(C(=O)Nc2ccc(C(F)(F)F)cc2)cc1[N+](=O)[O-])Cc1ccccc1
inactive: growth inhibition [1] 48% | inhibition [2] 25% | inhibition [3] -9% | outcome [5] | outcome [6] | outcome [7] | outcome [8]
active: growth inhibition [4] 100%

CC(=O)Nc1nc(C(=O)Nc2cccc(-c3cccc(-c4nc5ccccc5[nH]4)c3)c2)cs1
active: growth inhibition [1] 82% | growth inhibition [4] 100%
inactive: inhibition [2] 31% | inhibition [3] 0% | outcome [5] | outcome [6] | outcome [7] | outcome [8]

O=C(NCCCCN1CCC(c2c[nH]c3ccccc23)CC1)c1ccc(-c2ccc(C(F)(F)F)cc2)cc1
inactive: growth inhibition [1] 22% | inhibition [2] 34% | inhibition [3] -1% | outcome [5] | outcome [6] | outcome [7] | outcome [8]
active: growth inhibition [4] 98%

CCOC(=O)c1cnc2c(OC)cc(OC)c(Cl)c2c1Nc1ccccc1
active: growth inhibition [1] 100% | growth inhibition [4] 99%
inactive: inhibition [2] 13% | inhibition [3] -3% | outcome [5] | outcome [6] | outcome [7] | outcome [8]

CCOc1ccc(NC(=O)c2ccc(CN3CCCN(Cc4cccc(O)c4)CC3)cc2)cc1
inactive: growth inhibition [1] 9% | inhibition [2] 44% | inhibition [3] 0% | outcome [5] | outcome [6] | outcome [7] | outcome [8]
active: growth inhibition [4] 85%

O=C(Cc1ccc(NC(=O)c2ccc(O)c(-c3ccc(Cl)c(Cl)c3)c2)cc1)NCCN1CCCCC1
active: growth inhibition [1] 63% | growth inhibition [4] 95%
inactive: inhibition [2] 12% | inhibition [3] -4% | outcome [5] | outcome [6] | outcome [7] | outcome [8]

Fc1ccc2cc(C=Cc3ccncc3)[nH]c2c1
active: growth inhibition [1] 89% | growth inhibition [4] 100%
inactive: inhibition [2] -10% | inhibition [3] 0% | outcome [5] | outcome [6] | outcome [7] | outcome [8]

CCCCCN1CCCN(Cc2cccc(NC(=O)c3ccc(Cl)c(Cl)c3)c2)CC1
inactive: growth inhibition [1] 28% | inhibition [2] 30% | inhibition [3] 0% | outcome [5] | outcome [6] | outcome [7] | outcome [8]
active: growth inhibition [4] 89%

CCN(CC)CCN(Cc1ccc(-c2ccc(C(F)(F)F)cc2)cc1)C(=O)Cn1c(CCc2ccc(F)cc2)nc(=O)c2ccccc21
inactive: inhibition [2] 42% | inhibition [3] -3% | outcome [5] | outcome [6] | outcome [7] | outcome [8]
active: growth inhibition [1] 58% | growth inhibition [4] 97%

COc1ccc(C2CC(=O)C3=C(C2)NC(C)=C(C(=O)OC(C)C)C3c2c(F)cccc2Cl)cc1OC (configuration not stated)
active: growth inhibition [1] 81% | growth inhibition [4] 93%
inactive: inhibition [2] 0% | inhibition [3] -1% | outcome [5] | outcome [6] | outcome [7] | outcome [8]

Cc1nc(-c2nc(NCc3ccccn3)ncc2-c2ccsc2)sc1C
active: growth inhibition [1] 87% | growth inhibition [4] 92%
inactive: inhibition [2] -2% | inhibition [3] 4% | outcome [5] | outcome [6] | outcome [7] | outcome [8]

Cc1cc(N[C@@H](CC(C)C)C(=O)Nc2ccccc2)nc(NCc2ccccc2C)n1
active: growth inhibition [1] 81% | growth inhibition [4] 101%
inactive: inhibition [2] 21% | inhibition [3] 4% | outcome [5] | outcome [6] | outcome [7] | outcome [8]

O=C(Nc1cccnc1)c1cc(-c2cccnc2)nc2ccc(Br)cc12
inactive: inhibition [2] 9% | inhibition [3] 1% | outcome [5] | outcome [6] | outcome [7] | outcome [8]
active: growth inhibition [1] 60% | growth inhibition [4] 99%

c1ccc(-c2ccc(-c3nc4ccccc4[nH]3)cc2)cc1
inactive: inhibition [2] 10% | inhibition [3] -5% | outcome [5] | outcome [6] | outcome [7] | outcome [8]
active: growth inhibition [1] 83% | growth inhibition [4] 93%

Nc1nccc(-c2ccc3c(/C=C/c4ccccc4)cnc(N)c3c2)n1
inactive: inhibition [2] 32% | inhibition [3] 2% | outcome [5] | outcome [6] | outcome [7] | outcome [8]
active: growth inhibition [1] 100% | growth inhibition [4] 101%

From PubChem BioAssay
